Results: PubChem BioAssay (NCI)
Compounds without any hit were thinned out: in the full panel of roughly 83,000, 20% have a hit.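 Step 1: grow cells in 96-well plates. Step 2: add test compound at a single concentration. Step 3: incubate 48 h. Step 4: record percent growth.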 Activity calls are given as the source filed them. The calls were made as follows: active = growth percent below 10; inactive = the rest.

Experiments:
Test in all cases: NCI-60 one-dose screen, 48 h (100 = growth as untreated, 0 = no growth, -100 = all killed)
Details in all cases: 10 µM unless noted
[1] = test system: NCI-H23 lung
[2] = test system: NCI-H226 lung
[3] = test system: NCI-H322M lung
[4] = test system: HOP-62 NSCLC
[5] = test system: NCI-H460 lung
[6] = test system: HOP-92 NSCLC
[7] = test system: NCI-H522 lung
[8] = test system: A549/ATCC NSCLC
[9] = test system: 786-0 renal
[10] = test system: COLO 205 colon
[11] = test system: DU-145 prostate
[12] = test system: K-562 leukemia
[13] = test system: MALME-3M melanoma
[14] = test system: MDA-MB-231 breast
[15] = test system: RXF 393 renal
[16] = test system: SF-268 CNS
[17] = test system: SF-295 CNS
[18] = test system: SF-539 CNS
[19] = test system: UACC-257 melanoma
[20] = test system: M14 melanoma

Measured: growth

COc1ccc(NC(=O)c2ccc3c(c2)nc(-c2cc4ccccc4[nH]c2=O)n3-c2cc(C(C)(C)C)[nH]n2)cc1
inactive: [1] 90.4% | [2] 99% | [3] 91.7% | [4] 98.7% | [5] 97.4% | [6] 90.8% | [7] 72.8% | [8] 93.7% | [9] 92.4% | [10] 96.4% | [11] 103% | [12] 82.4% | [13] 101% | [14] 98.2% | [15] 77.3% | [16] 79.3% | [17] 89.9% | [18] 94.9% | [19] 97.7% | [20] 96.1%

N#C/C(=C\c1ccc(-c2ccc(F)cc2)o1)c1nc(-c2ccco2)cs1
inactive: [1] 93.6% | [2] 84% | [3] 93% | [4] 96.7% | [5] 91.2% | [6] 93.9% | [7] 98.1% | [8] 103% | [9] 109% | [10] 108% | [11] 104% | [12] 95.9% | [13] 98.1% | [14] 88.7% | [15] 116% | [16] 106% | [17] 102% | [18] 98.7% | [19] 106% | [20] 102%

CC1(C)NCCC[C@]2(C)[C@H]3CC[C@@H]4[C@H]5[C@H](C(=O)/C=C/c6ccccn6)CC[C@]5(CO)CC[C@@]4(C)[C@]3(C)CC[C@@H]12
inactive: [1] 72.9% | [2] 85.5% | [3] 86.4% | [4] 77% | [5] 25.1% | [6] 35.6% | [7] 54.4% | [8] 36.9% | [9] 85.4% | [11] 67.7% | [13] 73.6% | [14] 71.1% | [15] 56.7% | [16] 78.7% | [17] 88.8% | [18] 86.1% | [19] 64% | [20] 61.1%
active: [10] -74.3% | [12] -2.17%

COc1ccc(-c2c(-c3nc4ccc(N5CCOCC5)cc4[nH]3)[nH]c(C)c2C(C)=O)cc1
inactive: [1] 52.6% | [2] 49.7% | [3] 43.6% | [4] 30.6% | [5] 57.8% | [6] 49.5% | [7] 37.8% | [8] 48.4% | [9] 45.3% | [10] 15.9% | [11] 74.6% | [12] 35.1% | [13] 36.4% | [14] 37.5% | [15] 44.8% | [16] 70.3% | [17] 35.7% | [18] 36.9% | [19] 44.7% | [20] 35.6%

O=c1[nH]c(=S)[nH]c2nc[nH]c12
inactive: [1] 88.6% | [2] 99.8% | [3] 118% | [4] 86.9% | [5] 112% | [6] 108% | [7] 100% | [8] 99.1% | [9] 91.6% | [10] 123% | [11] 107% | [12] 89.2% | [13] 112% | [14] 109% | [15] 79.5% | [16] 97.9% | [17] 106% | [18] 105% | [19] 96.6% | [20] 90.7%

CC(=O)NC1=C(C#N)C(c2ccccc2Cl)c2c(ccc3ccccc23)O1 (stereo not given)
inactive: [1] 76.2% | [2] 83.5% | [3] 86.8% | [4] 59.2% | [5] 39.1% | [6] 72.5% | [7] 39.2% | [8] 67.1% | [9] 82.7% | [10] 79.5% | [11] 89.1% | [12] 19.4% | [13] 48.4% | [14] 66.6% | [15] 77.2% | [16] 68.5% | [17] 25.7% | [18] 58.4% | [19] 76.7% | [20] 31.1%

C[C@H]1[C@H]2C3=CC[C@@H]4[C@@]5(C)C/C(=C/c6ccco6)C(=O)C(C)(C)[C@@H]5CC[C@@]4(C)[C@]3(C)CC[C@@]2(C(=O)N2CCOCC2)CC[C@@H]1C
inactive: [1] 44.2% | [2] 83.8% | [3] 95.3% | [4] 105% | [5] 94.9% | [6] 78.4% | [7] 38% | [8] 70.4% | [9] 95.5% | [10] 94.1% | [11] 88.1% | [12] 27.4% | [13] 83.3% | [14] 90.5% | [15] 62% | [16] 85.8% | [17] 81.4% | [18] 82.7% | [19] 88.4% | [20] 76.9%

CCOC(=O)C1OC1(c1ccccc1)c1ccccc1 (stereo not given)
inactive: [1] 111% | [2] 106% | [3] 120% | [4] 118% | [5] 109% | [6] 107% | [7] 107% | [8] 84.3% | [9] 117% | [10] 119% | [11] 108% | [12] 109% | [13] 110% | [14] 98.9% | [15] 113% | [16] 94.2% | [17] 113% | [18] 106% | [19] 95.7% | [20] 107%

Cn1cc(-c2csc(-c3cn(CCNC(=O)OC(C)(C)C)c4ccc(F)cc34)n2)c2cccnc21
inactive: [1] 57% | [2] 50.8% | [3] 83.9% | [4] 65.7% | [5] 85.9% | [6] 49.2% | [7] 44.3% | [8] 63.1% | [9] 88.1% | [10] 67.5% | [11] 94.2% | [12] 56.4% | [13] 83.2% | [14] 78.4% | [15] 105% | [16] 81.4% | [17] 86.2% | [18] 81.7% | [19] 94.2% | [20] 52.3%

COc1ccc2c(c1)c1nc3cc(C)c(C)cc3nc1n2CCN(C)C
inactive: [4] 20.3% | [6] 41% | [11] 11.9% | [15] 13.2% | [16] 31.3%
active: [1] 1.6% | [2] 7.41% | [3] 3.67% | [5] -22% | [7] 6.94% | [8] -75% | [9] -60.8% | [10] -23.8% | [12] -2.38% | [13] -30.8% | [14] -2.89% | [17] 4.6% | [18] -13.2% | [19] 8.99% | [20] 4.45%

Nc1ccccc1NC(=O)c1ccc(CN2CCC/C(=C\c3ccccn3)C2=O)cc1
active: [10] 1.53% | [12] 9.55% | [15] 2.96% | [17] -2.97%
inactive: [1] 29.3% | [2] 52.8% | [3] 39.8% | [4] 41.8% | [5] 17.9% | [6] 46% | [7] 21.1% | [8] 26.2% | [9] 44.5% | [11] 45.9% | [13] 20.9% | [14] 45.3% | [16] 25% | [18] 27.4% | [19] 26.3% | [20] 12.3%

C=C(C)[C@@H]1CC[C@]2(CN)CC[C@]3(C)[C@H](CC[C@@H]4[C@@](C)(CCCN)[C@H](C(=C)C)CC[C@]43C)[C@@H]12
inactive: [1] 91.1% | [2] 90.6% | [3] 90.2% | [4] 90.6% | [5] 94.7% | [6] 67.4% | [7] 94% | [8] 82.7% | [9] 81.8% | [10] 34.5% | [11] 94.8% | [13] 80.2% | [14] 92.8% | [15] 79% | [16] 79.9% | [17] 101% | [18] 90.4% | [19] 99.7% | [20] 75.2%
active: [12] 1.94%

CCOc1ccc(NC(=O)c2ccoc2COc2ccccc2)cc1
inactive: [1] 103% | [2] 111% | [3] 99.7% | [4] 111% | [5] 112% | [6] 95.2% | [7] 93.9% | [8] 103% | [9] 105% | [10] 123% | [11] 106% | [12] 88.8% | [13] 100% | [14] 98.7% | [15] 106% | [16] 97.8% | [17] 101% | [18] 98.5% | [19] 106% | [20] 104%

COc1ccc(OCC(CO)N2CCN(c3ccccc3)CC2)cc1 (stereo not given)
inactive: [1] 103% | [2] 106% | [3] 115% | [4] 118% | [5] 116% | [6] 81.2% | [7] 99.4% | [8] 100% | [9] 101% | [10] 96.3% | [11] 111% | [12] 126% | [13] 82.7% | [14] 97% | [15] 119% | [16] 95.8% | [17] 101% | [18] 98.5% | [19] 96.1% | [20] 99.8%

N#Cc1c(-c2ccc(O)cc2)c2c(N)nn(-c3ccccc3)c2[nH]c1=O
inactive: [1] 98.9% | [2] 94.5% | [3] 103% | [4] 100% | [5] 110% | [6] 96.6% | [7] 91.3% | [8] 117% | [9] 107% | [10] 122% | [11] 109% | [12] 107% | [13] 105% | [14] 97.8% | [15] 113% | [16] 100% | [17] 110% | [18] 95.7% | [19] 109% | [20] 99.4%
